Assay [1] has as its target D(1A) dopamine receptor (Homo sapiens) (UniProt P21728). Description: HTS Assay for Allosteric Agonists of the Human D1 Dopamine Receptor: Primary Screen for Potentiators (AID 488982). Also: 0% is about no effect. The essentials:
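Calcium flux in an inducible, force-coupled HEK293 Trex D1 line (overnight at 30 C): agonist mode is the 180 s kinetic read after compound; potentiator mode is the following 180 s read after dopamine at EC20.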

Assay [2] shares this target. Nature of the assay: HTS Assay for Allosteric Agonists of the Human D1 Dopamine Receptor: Primary Screen for Antagonists (AID 488983).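 Also: calcium flux response to an EC80 dopamine challenge measured with no-wash dye; % is scaled to controls: 0 for no effect and ±100 for the full control effect; nearly all actives have a fitted effect of over 65% in size.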 The procedure, abridged:
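Cells are induced with tetracycline and incubated overnight at 30 C, then loaded with calcium dye for 30 to 90 minutes at room temperature. Compound addition is followed by a 180 s read, then an EC80 dopamine addition and another 180 s read.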

Assay [3] can be described thus: Validation screen for small molecules that induce genotoxicity in human embryonic kidney (HEK293T) cells expressing luciferase-tagged ELG1 (AID 493106). Also: 0% is about no effect. The procedure, abridged: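 Luminescence from an ELG1-luciferase fusion serves as the read-out, rising when genetic stress elevates ELG1 protein. HEK293T reporter cells (2,000 per well) received 23 nL compound, incubated 16 hr at 37 °C, then ONE-Glo for 30 min at room temperature.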

In assay [4] the target is ATPase family AAA domain-containing protein 5 (Homo sapiens) (UniProt Q96QE3). Nature of the assay: Validation screen for small molecules that inhibit ELG1-dependent DNA repair in human embryonic kidney (HEK293T) cells expressing luciferase-tagged ELG1 (AID 493107).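 Also: cells co-treated with the DNA-damaging agent 5-fluorouridine alongside compound; series mostly up to about 46 µM; % is scaled to controls: 0 for no effect and ±100 for the full control effect; inhibitors lower the ELG1-luciferase luminescence signal; nearly all actives have a fitted effect of over 70% in size.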 The procedure, abridged:
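Luminescence from ONE-Glo, developed 30 min at room temperature, served as read-out of ELG1-luciferase levels. Beforehand, reporter HEK293T cells received 5-fluorouridine plus test compound for 16 hr at 37 °C.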

Assay [5] concerns the target Thyrotropin-releasing hormone receptor (Homo sapiens) (UniProt P34981). Nature of the assay: qHTS for Small Molecule Agonists and Allosteric Enhancers of Human TRH Receptor: Validation Screen for Agonists (AID 493127;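 active = calcium activation more than 3 SD above the typical response in the agonist read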;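 also: intracellular calcium rise by fluo-8 fluorescence before TRH EC20 addition; 0% is about no effect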). The conditions noted are these: TRH receptor agonist cell assay; at 2 µM; stronger effect = higher value. The essentials:
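Cells 2000/well, 10% FCS, 18 h 33.5C/5% CO2 → fluo-8 Ca dye, RT 30 min–1.5 h → FDSS baseline 10 × 1 s → compound added → 230 cycles (1 s/cycle) agonist mode. TRH controls.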
(In general: In qHTS, concentration-response curves come from the screen itself.)

Assay [6] is described as follows: Nrf2 qHTS screen for inhibitors: Validation (AID 493153; active = well fitted inhibition curve with a large enough effect in the main read-out, with a control signal flat, not every such curve was filed as active). The conditions noted are these: viability change: measured here: cytotoxicity max response. The procedure, abridged:
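Luminescence from an ARE-firefly luciferase reporter in A549 cells gives Nrf2 inhibition; an earlier CellTiter-Fluor fluorescent read flags cytotoxicity. Cells in 5% FBS OPTI-MEM received compound dilution series for 18-24 h at 37°C.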

A short description of assay [7]: qHTS for Inhibitors of Cell Surface uPA Generation: Validation Assay (AID 493164). Also: 0% is about no effect. The procedure, abridged:
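RAW 264.7 cells (4000/well) were plated overnight, then exposed for 18 h at 37 C, 5% CO2 to compounds in a 7-point 1:5 titration (2.45 nM–38.3 uM final). Intracellular ATP was read by ATP-Lite luminescence.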

The target of assay [8] is Galactokinase (Homo sapiens) (UniProt P51570). Nature of the assay: qHTS Validation Assay for Inhibitors of Human Galactokinase (GALK) (AID 493189). Also: 0% is about no effect. The essentials:
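Inhibition was measured as remaining ATP, detected by luciferase luminescence after a 1 h room-temperature reaction. Final conditions: 5 nM GALK, 100 uM galactose, 35 uM ATP, pH 8.0 HEPES buffer.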

In assay [9] the target is Phosphoglycerate kinase, glycosomal (Trypanosoma brucei brucei) (UniProt P07378). Nature of the assay: qHTS Validation Assay to Find Inhibitors of Phosphoglycerate Kinase (AID 504547).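 Also: control wells lack PGK and mark full inhibition.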 The essentials: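 Inhibition of the enzyme is judged by a Kinase-Glo Plus luminescent signal following a one-hour incubation at room temperature. Because 1,3-BPG is unstable, it is made in situ by GAPDH at 100nM final; no-PGK wells define the baseline.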
Chain of Phosphoglycerate kinase, glycosomal (Trypanosoma brucei brucei) (P07378 whole entry, looked up): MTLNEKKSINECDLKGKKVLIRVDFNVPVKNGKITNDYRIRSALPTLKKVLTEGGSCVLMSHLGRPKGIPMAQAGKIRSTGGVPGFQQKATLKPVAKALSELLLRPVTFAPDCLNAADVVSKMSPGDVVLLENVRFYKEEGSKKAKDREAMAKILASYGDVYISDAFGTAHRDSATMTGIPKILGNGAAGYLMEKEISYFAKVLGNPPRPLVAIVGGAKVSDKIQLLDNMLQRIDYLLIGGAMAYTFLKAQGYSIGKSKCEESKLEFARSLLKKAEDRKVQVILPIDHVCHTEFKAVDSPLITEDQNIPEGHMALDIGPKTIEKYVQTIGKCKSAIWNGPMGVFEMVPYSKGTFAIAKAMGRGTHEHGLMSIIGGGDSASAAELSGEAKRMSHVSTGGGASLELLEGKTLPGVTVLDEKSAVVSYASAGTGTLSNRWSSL

Assay [10] deals with phosphoglycerate mutase (Leishmania major) (UniProt Q4Q090). Description: qHTS Validation Assay to Find Inhibitors of Phosphoglycerate Mutase (AID 504548). Also: series mostly up to about 58 µM; % is scaled to controls: 0 for no effect and ±100 for the full control effect. The procedure, abridged: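 Lm PGAM at 1.25 nM final with substrate in 100 mM TEA pH 7.6, 5 mM MgCl2, 0.01% Tween-20; 45 min at room temperature. Kinase-GloPlus added, 10 min, end-point luminescence read.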
Chain of phosphoglycerate mutase (Leishmania major) (Q4Q090 1-553): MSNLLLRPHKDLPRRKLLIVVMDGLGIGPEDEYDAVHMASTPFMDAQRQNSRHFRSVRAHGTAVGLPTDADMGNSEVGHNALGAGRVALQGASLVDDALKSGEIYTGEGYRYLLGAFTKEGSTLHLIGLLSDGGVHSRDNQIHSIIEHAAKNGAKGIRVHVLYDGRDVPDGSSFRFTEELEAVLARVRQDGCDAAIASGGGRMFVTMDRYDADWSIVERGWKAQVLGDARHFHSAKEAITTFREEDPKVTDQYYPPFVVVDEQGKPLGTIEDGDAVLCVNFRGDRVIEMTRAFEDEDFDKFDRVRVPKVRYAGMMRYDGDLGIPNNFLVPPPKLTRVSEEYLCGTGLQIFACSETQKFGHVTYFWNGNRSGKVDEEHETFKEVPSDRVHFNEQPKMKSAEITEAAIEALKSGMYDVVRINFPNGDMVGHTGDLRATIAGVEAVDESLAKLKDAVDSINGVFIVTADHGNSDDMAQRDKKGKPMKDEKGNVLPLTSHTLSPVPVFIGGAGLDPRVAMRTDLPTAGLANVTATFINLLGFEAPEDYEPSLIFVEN
A short description of assay [11]: qHTS for Inhibitors of ATXN expression: Validation (AID 588378). Also: series mostly up to about 57 µM; % is scaled to controls: 0 for no effect and ±100 for the full control effect; nearly all actives have a fitted effect of over 75% in size. The essentials: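 Luciferase luminescence (Bright-Glo) from an ATXN2-FFLuc HEK293 line after 24 h compound exposure at 37 °C, preceded by a CellTiter-Fluor fluorescence viability read. Serial dilutions of a reference ATXN2 inhibitor and a luciferase inhibitor served as controls.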
For assay [12], the target named is DNA dC->dU-editing enzyme APOBEC-3G (Homo sapiens) (UniProt Q9HC16). Nature of the assay: qHTS for inhibitors of Vif-A3G interactions: Validation (AID 588379). Also: 0% is about no effect. The procedure, abridged: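 HeLa cells stably expressing Vif and A3G-eYFP, 700 cells/well, incubated overnight at 37 deg C, then exposed to compound overnight at 37 deg C. Inhibition of Vif-mediated degradation read as increased yellow fluorescence (Ex 488/Em 500-530) by laser-scanning cytometry.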

In assay [13] the target is Voltage-gated inwardly rectifying potassium channel KCNH2 (Homo sapiens) (UniProt Q12809). Nature of the assay: qHTS Assay for Small Molecule Inhibitors of the Human hERG Channel Activity (AID 588834).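 Also: top concentration of the series differs between compounds; % is scaled to controls: 0 for no effect and ±100 for the full control effect; lower thallium flux fluorescence means stronger hERG block; nearly all actives have a fitted effect of over 50% in size.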 The procedure, abridged:
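Kinetic FDSS fluorescence; U2OS + hERG BacMam (~100 virus particles/cell); FluxOR Tl+ flux; ~10 min cpd; AC50 (Hill).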

For assay [14], the target named is Glutaminase kidney isoform, mitochondrial (Homo sapiens) (UniProt O94925). Nature of the assay: qHTS for Inhibitors of Glutaminase (GLS): LOPAC Validation (AID 624146). Also: potency is read from the fitted curve at half-maximal effect; nearly all actives have a fitted effect of over 60% in size. The procedure, abridged: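 hKGA in 45 mM KH2PO4 pH 8.2, 0.02% Tween-20 with pin-transferred compounds; 1 mM L-glutamine (stock) plus glutamate oxidase/HRP/Amplex Red coupling added. Fluorescence read initially and after 30 min at RT.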

Assay [15] can be described thus: qHTS of Trypanosoma Brucei Inhibitors: LOPAC Validation (AID 624147). Also: 0% is about no effect. The essentials: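 Quantitative HTS: titrated library compounds versus trypanosomal pyruvate kinase in TEA buffer (pH 7.2) containing KCl, MgCl2, BSA and Tween-20. Reactions were initiated with ADP, 130 uM final. Kinase-Glo Plus luminescence was read after 45 min at RT.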
Assay [16] has as its target Glucagon-like peptide 1 receptor (Homo sapiens) (UniProt P43220). Description: qHTS of GLP-1 Receptor Agonists: LOPAC Validation (AID 624148).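 Also: luminescence from a luciferase reporter switched on by cAMP; 0% is about no effect; higher luminescence signal means agonism.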 The essentials:
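Agonism scored as increased luciferase luminescence driven by cAMP in HEK293 clones carrying GLP-1R. Cells settled 12 hours, received compound for 4-6 hr at 37 deg C, 5% CO2, and were read after 12 min detection reagent at RT.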

The nature of assay [17]: qHTS of Nrf2 Activators: LOPAC Validation (AID 624149). Also: 0% is about no effect. The procedure, abridged:
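Luminescence read-out of ARE-luciferase activation: AREc32_Fluc cells treated with compounds for 24 hr at 37 deg C, then lysed with Steady-Glo for 30 min at room temperature before reading.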

Assay [18] can be described thus: HTS Assay for Allosteric Antagonists of the Human D2 Dopamine Receptor: Hit Validation in HTRF (AID 624455).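 Also: stable D1 dopamine receptor cell line scored for blocking the D1 response; % is scaled to controls: 0 for no effect and ±100 for the full control effect.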 The procedure, abridged: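 First, antagonism was screened by calcium flux in a force-coupled, inducible Hek293 Trex D2 line challenged with EC80 dopamine. Hits then went into an HTRF assay in cells stably expressing D1, testing inhibition of the D1 response.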
For orientation: Time-resolved FRET reads energy transfer from a long-lived donor to a nearby acceptor.

In assay [19] the target is Arylsulfatase A (Homo sapiens) (UniProt P15289). Description: qHTS screen for enhancers of Arylsulfatase A (ASA1): LOPAC Validation Assay (AID 720538). Also: 0% is about no effect. The procedure, abridged:
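Enhancer assay in patient-derived MLD fibroblasts carrying ASA-I179S: 48 h compound exposure at 37 C, then 14 h room-temperature pNCS turnover (0.5 mM final) in lysis buffer. Read by fluorescence at 525/598 nm after NaOH stop.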

A short description of assay [20]: qHTS for compounds that reverse cellular toxicity of Amyloid beta (A-beta) peptide in yeast: LOPAC Validation Assay (AID 720559).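 Also: plate controls were DMSO for no effect and equimolar ferric chloride plus clioquinol rescue for full effect.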 The essentials:
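Rescue of A-beta toxicity was scored as yeast growth by 600 nm absorbance after 48 hr at 30 C with compound. Normalization used DMSO (negative) and equimolar ferric chloride plus clioquinol (positive).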

Molecules are shown by their SMILES. Results filed as inconclusive are left out. Activity calls are given as the source filed them. Unless noted, calls follow the shape of the dose curve; as a rule, active = well fitted curve in the direction sought with a large enough effect; inconclusive = small, poorly fitted or top-dose-only effect, or another doubt; inactive = no such curve, though single readings can be large; an effect the other way counts as inactive or inconclusive.

Chain of D(1A) dopamine receptor (Homo sapiens) (P21728 whole entry, looked up): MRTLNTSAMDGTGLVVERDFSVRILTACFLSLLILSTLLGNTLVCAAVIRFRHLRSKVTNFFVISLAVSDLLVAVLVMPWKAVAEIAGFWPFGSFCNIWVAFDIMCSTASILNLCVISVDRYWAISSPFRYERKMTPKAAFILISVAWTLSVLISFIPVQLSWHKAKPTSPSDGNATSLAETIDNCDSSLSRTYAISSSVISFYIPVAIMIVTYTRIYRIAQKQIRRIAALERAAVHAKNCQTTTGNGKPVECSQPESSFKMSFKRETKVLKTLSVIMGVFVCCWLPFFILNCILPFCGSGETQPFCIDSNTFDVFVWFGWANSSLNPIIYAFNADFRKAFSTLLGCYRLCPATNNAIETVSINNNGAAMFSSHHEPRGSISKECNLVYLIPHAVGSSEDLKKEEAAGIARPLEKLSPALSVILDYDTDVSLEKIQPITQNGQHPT
Chain of Thyrotropin-releasing hormone receptor (Homo sapiens) (P34981 whole entry, looked up): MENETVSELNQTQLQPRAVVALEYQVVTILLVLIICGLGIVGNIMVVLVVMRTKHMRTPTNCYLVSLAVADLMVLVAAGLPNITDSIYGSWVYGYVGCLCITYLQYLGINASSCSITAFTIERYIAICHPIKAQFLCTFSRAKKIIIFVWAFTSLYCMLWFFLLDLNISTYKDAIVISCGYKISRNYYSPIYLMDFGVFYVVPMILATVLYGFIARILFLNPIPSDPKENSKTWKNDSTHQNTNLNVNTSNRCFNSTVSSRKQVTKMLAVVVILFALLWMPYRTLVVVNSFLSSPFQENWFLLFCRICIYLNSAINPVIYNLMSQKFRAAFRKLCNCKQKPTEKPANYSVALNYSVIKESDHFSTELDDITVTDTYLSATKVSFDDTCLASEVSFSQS
Chain of Galactokinase (Homo sapiens) (P51570 whole entry, looked up): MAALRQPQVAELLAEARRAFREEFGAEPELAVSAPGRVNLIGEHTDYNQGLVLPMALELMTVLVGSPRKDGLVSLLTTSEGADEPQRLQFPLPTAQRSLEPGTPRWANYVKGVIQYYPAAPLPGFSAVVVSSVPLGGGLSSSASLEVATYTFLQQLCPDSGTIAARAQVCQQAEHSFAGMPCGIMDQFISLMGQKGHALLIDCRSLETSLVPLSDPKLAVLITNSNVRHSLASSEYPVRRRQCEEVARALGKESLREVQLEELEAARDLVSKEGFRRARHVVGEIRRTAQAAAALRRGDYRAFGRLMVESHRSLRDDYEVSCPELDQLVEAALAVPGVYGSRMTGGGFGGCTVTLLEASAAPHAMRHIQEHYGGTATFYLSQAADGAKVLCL
Chain of Glucagon-like peptide 1 receptor (Homo sapiens) (P43220 whole entry, looked up): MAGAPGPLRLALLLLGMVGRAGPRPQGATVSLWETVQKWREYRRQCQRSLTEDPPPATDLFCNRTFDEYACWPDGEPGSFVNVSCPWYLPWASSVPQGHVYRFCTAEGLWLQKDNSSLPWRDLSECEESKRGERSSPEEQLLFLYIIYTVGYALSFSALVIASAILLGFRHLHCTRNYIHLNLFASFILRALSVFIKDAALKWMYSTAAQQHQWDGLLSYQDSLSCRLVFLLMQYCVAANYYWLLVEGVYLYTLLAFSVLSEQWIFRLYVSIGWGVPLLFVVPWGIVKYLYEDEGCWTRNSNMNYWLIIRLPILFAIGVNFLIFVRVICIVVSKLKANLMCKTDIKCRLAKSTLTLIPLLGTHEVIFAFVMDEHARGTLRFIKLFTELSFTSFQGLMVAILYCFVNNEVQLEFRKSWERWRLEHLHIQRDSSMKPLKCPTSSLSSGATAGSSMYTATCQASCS
Chain of Arylsulfatase A (Homo sapiens) (P15289 whole entry, looked up): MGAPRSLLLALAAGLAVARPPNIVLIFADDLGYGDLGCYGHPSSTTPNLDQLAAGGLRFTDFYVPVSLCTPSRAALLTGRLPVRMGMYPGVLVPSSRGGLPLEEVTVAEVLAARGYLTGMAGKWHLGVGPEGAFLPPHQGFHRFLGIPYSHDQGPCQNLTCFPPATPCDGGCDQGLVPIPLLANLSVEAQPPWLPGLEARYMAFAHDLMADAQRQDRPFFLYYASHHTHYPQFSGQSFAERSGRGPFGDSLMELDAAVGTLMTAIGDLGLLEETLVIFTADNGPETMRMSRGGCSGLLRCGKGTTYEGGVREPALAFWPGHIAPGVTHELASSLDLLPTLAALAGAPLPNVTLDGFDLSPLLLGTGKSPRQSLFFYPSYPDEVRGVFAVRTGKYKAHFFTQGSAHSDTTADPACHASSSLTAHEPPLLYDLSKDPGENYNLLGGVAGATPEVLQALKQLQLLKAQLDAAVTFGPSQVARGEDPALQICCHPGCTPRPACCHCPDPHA
Chain of ATPase family AAA domain-containing protein 5 (Homo sapiens) (Q96QE3 whole entry, looked up, the tested form may be a part): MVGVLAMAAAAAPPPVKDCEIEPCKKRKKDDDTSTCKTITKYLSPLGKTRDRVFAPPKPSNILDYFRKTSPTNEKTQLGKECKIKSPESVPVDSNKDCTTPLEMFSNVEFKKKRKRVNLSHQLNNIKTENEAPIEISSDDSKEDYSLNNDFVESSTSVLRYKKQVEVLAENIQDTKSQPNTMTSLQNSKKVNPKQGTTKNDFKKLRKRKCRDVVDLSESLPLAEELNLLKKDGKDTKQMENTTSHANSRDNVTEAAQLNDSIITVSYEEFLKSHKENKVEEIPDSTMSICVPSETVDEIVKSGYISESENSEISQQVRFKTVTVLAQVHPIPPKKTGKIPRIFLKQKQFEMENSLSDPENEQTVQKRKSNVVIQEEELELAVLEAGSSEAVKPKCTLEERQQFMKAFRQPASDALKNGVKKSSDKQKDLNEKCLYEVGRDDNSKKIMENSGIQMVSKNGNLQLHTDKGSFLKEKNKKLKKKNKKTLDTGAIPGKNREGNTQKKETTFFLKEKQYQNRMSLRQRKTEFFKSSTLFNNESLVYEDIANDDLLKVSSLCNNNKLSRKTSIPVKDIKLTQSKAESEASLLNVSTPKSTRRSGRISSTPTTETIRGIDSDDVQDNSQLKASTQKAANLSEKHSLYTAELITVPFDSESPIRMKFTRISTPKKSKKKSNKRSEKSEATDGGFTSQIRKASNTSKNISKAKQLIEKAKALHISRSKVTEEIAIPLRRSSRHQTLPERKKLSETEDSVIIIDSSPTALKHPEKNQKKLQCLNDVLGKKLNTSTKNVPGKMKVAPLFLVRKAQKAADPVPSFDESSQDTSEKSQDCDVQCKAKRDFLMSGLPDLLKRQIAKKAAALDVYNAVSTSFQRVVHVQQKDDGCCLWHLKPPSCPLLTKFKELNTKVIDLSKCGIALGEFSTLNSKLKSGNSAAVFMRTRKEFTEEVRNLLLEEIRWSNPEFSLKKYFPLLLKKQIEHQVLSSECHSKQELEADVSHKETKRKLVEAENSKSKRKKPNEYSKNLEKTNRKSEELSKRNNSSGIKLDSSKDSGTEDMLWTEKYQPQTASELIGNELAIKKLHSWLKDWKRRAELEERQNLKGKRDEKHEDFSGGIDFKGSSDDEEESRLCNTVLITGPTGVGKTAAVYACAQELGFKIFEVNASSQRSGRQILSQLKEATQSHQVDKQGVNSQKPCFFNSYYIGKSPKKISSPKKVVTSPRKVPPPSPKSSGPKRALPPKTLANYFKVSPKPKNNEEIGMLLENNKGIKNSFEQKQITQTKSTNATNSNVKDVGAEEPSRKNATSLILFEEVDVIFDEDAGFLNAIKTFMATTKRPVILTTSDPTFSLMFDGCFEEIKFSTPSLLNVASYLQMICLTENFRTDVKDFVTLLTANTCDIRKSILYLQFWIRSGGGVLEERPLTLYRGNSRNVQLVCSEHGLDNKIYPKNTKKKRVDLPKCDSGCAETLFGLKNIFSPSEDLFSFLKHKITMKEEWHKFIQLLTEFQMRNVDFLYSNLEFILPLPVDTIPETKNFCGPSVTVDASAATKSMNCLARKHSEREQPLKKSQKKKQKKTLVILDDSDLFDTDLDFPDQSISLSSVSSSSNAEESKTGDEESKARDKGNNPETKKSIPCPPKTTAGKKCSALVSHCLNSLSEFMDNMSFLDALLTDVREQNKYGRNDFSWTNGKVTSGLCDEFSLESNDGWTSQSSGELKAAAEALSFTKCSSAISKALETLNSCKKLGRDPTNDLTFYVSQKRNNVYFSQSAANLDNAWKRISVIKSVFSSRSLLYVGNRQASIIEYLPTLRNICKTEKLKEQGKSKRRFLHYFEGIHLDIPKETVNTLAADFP

For the compound `N#C/C(=C\c1ccc(O)c(O)c1)C(=O)Nc1ccccc1`, the result in assay [1], in assay [2], in assay [6], in assay [7], in [8] and in assay [10] was inactive. Moreover, the outcome in assay [15], in [16], in assay [17], in [18] and in assay [20] was inactive. Besides, the Potency result in assay [3], in [4], in assay [9], in assay [11], in assay [12] and in [13] was “inactive” throughout. Besides, the Potency entry in [19] was “inactive”. Also, in assay [5], the activation was 5.88% (inactive). In addition, in assay [6], the viability change was -12%. Further, the Potency in assay [14] is 631 nM (active).

The values above are taken from PubChem BioAssay (NCATS).
